Laboratory results taken from the supplement of paper PMC6897291.
Structures can show the parent of a compound that is named as a salt.

How the values were obtained:
U-2932 [1] = experiment: growth inhibition by drug alone (1 - RLU/untreated control) (fraction); higher = stronger inhibition; conditions: 177Lu-lilotomab satetraxetan 0 ug/ml
Summary of the method: (§1)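 Growth inhibition was calculated from RealTime-Glo RLU against untreated no-drug wells. Values equal 1 − RLU/mean of 48 untreated no-drug wells per plate, read daily from day 3 after 1 h at 37°C. RIVA and U-2932 cells, with or without 18 h pretreatment by a radiolabelled anti-CD37 antibody conjugate (~600 MBq/mg; 0.5 µg/ml RIVA, 1 µg/ml U-2932), were washed and plated at 3,000 cells/well on compound-printed plates at 10/100 nM (RIVA) or 10/1,000 nM (U-2932).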

RIVA [2] = experiment: as above; conditions: 177Lu-lilotomab satetraxetan 0 ug/ml
Summary of the method: as §1

U-2932 [3] = experiment: growth inhibition by drug plus 177Lu-lilotomab satetraxetan (1 - RLU/untreated control) (fraction); higher = stronger inhibition; conditions: 177Lu-lilotomab satetraxetan 1 ug/ml
Summary of the method: as §1

RIVA [4] = experiment: as above; conditions: 177Lu-lilotomab satetraxetan 0.5 ug/ml
Summary of the method: as §1

| Compound | growth inhibition by drug alone (U-2932 [1]; 10 nM, time (day): 3) | growth inhibition by drug alone (U-2932 [1]; 10 nM, time (day): 4) | growth inhibition by drug alone (U-2932 [1]; 10 nM, time (day): 5) | growth inhibition by drug alone (U-2932 [1]; 10 nM, time (day): 6) | growth inhibition by drug alone (U-2932 [1]; 1000 nM, time (day): 3) | growth inhibition by drug alone (U-2932 [1]; 1000 nM, time (day): 4) | growth inhibition by drug alone (U-2932 [1]; 1000 nM, time (day): 5) | growth inhibition by drug alone (U-2932 [1]; 1000 nM, time (day): 6) | growth inhibition by drug alone (RIVA [2]; 10 nM, time (day): 3) | growth inhibition by drug alone (RIVA [2]; 10 nM, time (day): 4) | growth inhibition by drug alone (RIVA [2]; 10 nM, time (day): 5) | growth inhibition by drug alone (RIVA [2]; 10 nM, time (day): 6) | growth inhibition by drug alone (RIVA [2]; 100 nM, time (day): 3) | growth inhibition by drug alone (RIVA [2]; 100 nM, time (day): 4) | growth inhibition by drug alone (RIVA [2]; 100 nM, time (day): 5) | growth inhibition by drug alone (RIVA [2]; 100 nM, time (day): 6) | growth inhibition by drug plus 177Lu-lilotomab satetraxetan (U-2932 [3]; 10 nM, time (day): 3) | growth inhibition by drug plus 177Lu-lilotomab satetraxetan (U-2932 [3]; 10 nM, time (day): 4) | growth inhibition by drug plus 177Lu-lilotomab satetraxetan (U-2932 [3]; 10 nM, time (day): 5) | growth inhibition by drug plus 177Lu-lilotomab satetraxetan (U-2932 [3]; 10 nM, time (day): 6) | growth inhibition by drug plus 177Lu-lilotomab satetraxetan (U-2932 [3]; 1000 nM, time (day): 3) | growth inhibition by drug plus 177Lu-lilotomab satetraxetan (U-2932 [3]; 1000 nM, time (day): 4) | growth inhibition by drug plus 177Lu-lilotomab satetraxetan (U-2932 [3]; 1000 nM, time (day): 5) | growth inhibition by drug plus 177Lu-lilotomab satetraxetan (U-2932 [3]; 1000 nM, time (day): 6) | growth inhibition by drug plus 177Lu-lilotomab satetraxetan (RIVA [4]; 10 nM, time (day): 3) | growth inhibition by drug plus 177Lu-lilotomab satetraxetan (RIVA [4]; 10 nM, time (day): 4) | growth inhibition by drug plus 177Lu-lilotomab satetraxetan (RIVA [4]; 10 nM, time (day): 5) | growth inhibition by drug plus 177Lu-lilotomab satetraxetan (RIVA [4]; 10 nM, time (day): 6) | growth inhibition by drug plus 177Lu-lilotomab satetraxetan (RIVA [4]; 100 nM, time (day): 3) | growth inhibition by drug plus 177Lu-lilotomab satetraxetan (RIVA [4]; 100 nM, time (day): 4) | growth inhibition by drug plus 177Lu-lilotomab satetraxetan (RIVA [4]; 100 nM, time (day): 5) | growth inhibition by drug plus 177Lu-lilotomab satetraxetan (RIVA [4]; 100 nM, time (day): 6) |
| --- | --- | --- | --- | --- | --- | --- | --- | --- | --- | --- | --- | --- | --- | --- | --- | --- | --- | --- | --- | --- | --- | --- | --- | --- | --- | --- | --- | --- | --- | --- | --- | --- |
| CCOc1ccn(-c2ccc(F)cc2)c(=O)c1C(=O)Nc1ccc(Oc2ccnc(N)c2Cl)c(F)c1 | 0.143 | 0.12 | -0.0713 | -0.014 | 0.036 | 0.0178 | -0.127 | -0.209 | 0.0958 | 0.084 | 0.0356 | -0.0223 | -0.0283 | 0.013 | -0.000157 | -0.0616 | 0.12 | 0.152 | 0.188 | 0.258 | 0.0517 | 0.106 | 0.162 | 0.259 | – | – | – | – | – | – | – | – |
| COc1ccc(CNC(=O)Nc2ncc([N+](=O)[O-])s2)cc1 | -0.00788 | -0.00166 | 0.0195 | 0.136 | 0.0779 | 0.0745 | 0.0965 | 0.0679 | -0.12 | -0.122 | -0.158 | -0.156 | 0.108 | 0.0378 | -0.00577 | -0.0255 | -0.0555 | -0.0169 | 0.0364 | 0.187 | 0.116 | 0.138 | 0.159 | 0.289 | 0.496 | 0.573 | 0.599 | 0.609 | 0.44 | 0.479 | 0.489 | 0.47 |
| COc1cc2c(cc1O)CC[C@@H]1[C@@H]2CC[C@]2(C)[C@@H](O)CC[C@@H]12 [2-Methoxyestradiol] | -0.0505 | -0.0559 | -0.104 | -0.0895 | 0.719 | 0.771 | 0.777 | 0.788 | -0.258 | -0.3 | -0.405 | -0.422 | -0.594 | -0.529 | -0.534 | -0.63 | -0.116 | -0.0531 | 0.00475 | 0.11 | 0.704 | 0.761 | 0.783 | 0.814 | – | – | – | – | – | – | – | – |
| COc1ccc(COc2cc3oc(=O)c4cc(C(C)O)ccc4c3cc2OC)cc1 (configuration not stated) [Palomid 529] | 0.0334 | 0.0194 | -0.0368 | -0.114 | -0.0247 | 0.00321 | -0.0394 | -0.242 | 0.0296 | 0.0604 | -0.0136 | -0.281 | -0.0737 | -0.0625 | -0.0557 | -0.118 | -0.0294 | 0.00126 | 0.0363 | 0.0704 | -0.0939 | 0.0227 | 0.013 | 0.0753 | – | – | – | – | – | – | – | – |
| CCOc1cc2ncc(C#N)c(Nc3ccc(F)c(Cl)c3)c2cc1NC(=O)/C=C/CN(C)C [Pelitinib (EKB-569)] | -0.0434 | -0.0318 | -0.0741 | -0.211 | 0.227 | 0.204 | 0.154 | 0.148 | -0.202 | -0.214 | -0.259 | -0.439 | -0.558 | -0.51 | -0.627 | -0.809 | -0.0948 | -0.0187 | -0.0319 | -0.0653 | 0.276 | 0.3 | 0.292 | 0.357 | 0.334 | 0.432 | 0.448 | 0.476 | 0.182 | 0.368 | 0.372 | 0.405 |
| O=C1CN2Cc3c(ccc(Cl)c3Cl)N=C2N1 [Anagrelide hydrochloride] | 0.1 | 0.0554 | -0.0277 | -0.0568 | 0.0693 | 0.0958 | 0.0817 | 0.0377 | 0.16 | 0.111 | 0.0638 | -0.0807 | 0.214 | 0.214 | 0.119 | 0.0727 | 0.101 | 0.119 | 0.141 | 0.272 | 0.0494 | 0.088 | 0.102 | 0.224 | 0.579 | 0.615 | 0.628 | 0.641 | 0.541 | 0.572 | 0.579 | 0.558 |
| COc1cc(Nc2ncc(F)c(Nc3ccc4c(n3)N(COP(=O)(O)O)C(=O)C(C)(C)O4)n2)cc(OC)c1OC | -0.000834 | -0.000602 | 0.00162 | 0.0946 | 0.00804 | -0.00449 | -0.047 | -0.0248 | -0.112 | -0.134 | -0.185 | -0.286 | -0.0605 | -0.0606 | -0.107 | -0.168 | 0.0179 | 0.0218 | 0.0539 | 0.209 | -0.0117 | 0.00967 | 0.0277 | 0.162 | 0.382 | 0.517 | 0.542 | 0.553 | 0.413 | 0.448 | 0.452 | 0.437 |
| Cc1oc(S(=O)(=O)N2CCCCC2)cc1NC(=O)Nc1ccccc1 | 0.104 | 0.0184 | -0.0595 | -0.0798 | -0.0127 | 0.0108 | -0.117 | -0.249 | 0.0245 | 0.075 | -0.0191 | -0.188 | 0.0283 | 0.0927 | 0.052 | -0.0369 | 0.0412 | 0.101 | 0.11 | 0.174 | -0.0876 | 0.0154 | -0.000234 | 0.0155 | 0.422 | 0.557 | 0.585 | 0.576 | 0.511 | 0.598 | 0.601 | 0.574 |
